High-throughput results as filed in PubChem BioAssay.
Many of the other results were omitted from the sample, so hits are more common in it than they were.
ALR H2O2 inh = human ALR oxidase inhibition via reduced H2O2 | inhibition, % (concentration not given with the values) | P55789 | 3.8% of 290,000 active | purified ALR, DTT oxidation, H2O2 HRP-luminol luminescence;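 active means mean replicate inhibition above about 79%, with every replicate also reaching it, limit read from the data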
Target sequence (P55789 whole entry, looked up): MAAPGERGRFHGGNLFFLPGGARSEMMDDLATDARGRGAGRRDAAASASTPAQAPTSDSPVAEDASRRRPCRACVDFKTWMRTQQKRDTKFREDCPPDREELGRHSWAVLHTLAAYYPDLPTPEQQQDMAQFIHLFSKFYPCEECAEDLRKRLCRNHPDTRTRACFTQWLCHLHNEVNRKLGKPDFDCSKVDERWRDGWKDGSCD
PglD DTNB = blocks C. jejuni PglD acetyltransferase activity; 0.098% of 360,000 active; inhibition, % at 12.5 µM; purified PglD enzyme, DTNB colorimetric CoA detection; in the data active means inhibition above about 16%, passing the limit was not always enough
PDI turbidity = inhibitors of human protein disulfide isomerase. P07237. PDI insulin aggregation turbidity, A650, 90 min. inhibition, % at 10 µM. 0.052% of 350,000 active. AID 588391;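 active means mean inhibition across replicates of 30% or more, whatever share of single replicates reach that level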
NRP1-CendR mod = alters CendR peptide binding to human NRP-1; 0.85% of 360,000 active; FAM-RPARPAR peptide binding to NRP-1, fluorescence polarization; inhibition, % at 25 µM; AID 602438; O14786;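 active means inhibition or corrected inhibition above about 18%, plus a signal ratio from 0.5 to 1.5, limit read from the data, passing the limit was not always enough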
ARNT TACC3 PPI = disruptors of human ARNT/TACC3 interaction | Q9Y6A5 | AlphaScreen His-ARNT PAS-B/GST-TACC3 binding, luminescence; TACC3 fragment carries E629A point mutation | inhibition, % at 9.99 µM | 0.66% of 390,000 active;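 active means mean inhibition of replicates at least 50% and at least half of replicates each reaching 50%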
ERp5 block = inhibitors of human ERp5; ERp5 insulin aggregation, absorbance 650 nm, 90 min; inhibition, % at 9.99 µM; 0.05% of 350,000 active;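 active means mean replicate inhibition above about 25%, with every replicate also reaching it, limit read from the data, passing the limit was not always enough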
Target sequence (Q15084 whole entry, looked up): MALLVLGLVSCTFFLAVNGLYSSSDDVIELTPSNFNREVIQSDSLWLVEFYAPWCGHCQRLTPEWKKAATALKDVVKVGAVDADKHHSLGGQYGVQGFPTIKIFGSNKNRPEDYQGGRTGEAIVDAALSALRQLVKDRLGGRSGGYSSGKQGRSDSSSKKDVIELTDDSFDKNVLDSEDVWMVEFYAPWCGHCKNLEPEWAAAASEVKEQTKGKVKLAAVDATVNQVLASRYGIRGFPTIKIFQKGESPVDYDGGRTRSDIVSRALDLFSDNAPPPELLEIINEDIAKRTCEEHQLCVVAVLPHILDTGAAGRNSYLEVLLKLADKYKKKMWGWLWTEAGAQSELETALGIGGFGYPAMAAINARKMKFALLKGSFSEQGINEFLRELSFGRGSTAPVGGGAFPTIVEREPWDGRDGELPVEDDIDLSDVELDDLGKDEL
Large screens that a line does not name were inactive.

Cn1nc(C(C)(C)C)cc1C(=O)Sc1cccc(Br)c1	ALR H2O2 inh 99
COc1cc(SC#N)ccc1N=Cc1c(C)[nH]n(-c2ccc(C)cc2C)c1=O	ALR H2O2 inh 99.1 (no result: ERp5 block)
CO[C@@H]1CN(C)C(=O)c2ccc(NC(C)=O)cc2OC[C@@H](C)N(C(=O)Cc2ccccn2)C[C@H]1C	none (no result: ALR H2O2 inh, PDI turbidity, NRP1-CendR mod)
Nn1c(SCC(=O)Nc2nccs2)nnc1C1CC1	ALR H2O2 inh 99 (no result: ARNT TACC3 PPI)
Cc1ccc(S(=O)(=O)Nc2c(C(=O)O)[nH]c3ccccc23)c(C)c1	ALR H2O2 inh 98
CO[C@H](CN(C)S(=O)(=O)c1cn(C)cn1)[C@H](C)CN(C(=O)Nc1ccc(C(F)(F)F)cc1)[C@H](C)CO	none (no result: ALR H2O2 inh, PDI turbidity, NRP1-CendR mod, ARNT TACC3 PPI)
O=C(COC(=O)c1ccccn1)c1cccc(Br)c1	ARNT TACC3 PPI 50.2
COc1ccc(S(=O)(=O)Nc2c(C(=O)O)[nH]c3ccccc23)cc1OC	none (no result: PglD DTNB, ERp5 block)
COc1cc(/C=N/NS(=O)(=O)c2ccc3ccccc3c2)ccc1OCCN1CCOCC1	ALR H2O2 inh 99 (no result: ERp5 block)
CN(C)c1ccc(-c2cccc(C3CC=CC4C3C(=O)N(Cc3ccccc3)C4c3ccc4ccccc4c3)c2)cc1 (stereo unspecified)	none (no result: ALR H2O2 inh)
CC(C)c1nc(SCC(=O)Nc2ccc(N3CCOCC3)cc2)c2ccccc2n1	ALR H2O2 inh 98.7 (no result: ERp5 block)
COC(=O)c1c(N2C(=O)Nc3ccccc3N2O)sc2c1CCCC2	none (no result: PglD DTNB)
CCc1ccc(CNc2ccc(O)cc2)cc1	ALR H2O2 inh 84 (no result: ARNT TACC3 PPI, ERp5 block)
O=C(O)c1ccccc1NC(=O)c1cc(-c2ccccc2)nc2ccccc12	ALR H2O2 inh 98
Cc1c(CCC(=O)O)c(=O)oc2cc3occ(-c4ccc(F)cc4)c3cc12	ALR H2O2 inh 97 (no result: PglD DTNB, ERp5 block)
CO[C@@H]1CC[C@@H]2CCOc3ccc(C#N)cc3C(=O)N(C)C[C@@H](C)C(=O)N(C)C[C@H]1O2	none (no result: ALR H2O2 inh, PDI turbidity, NRP1-CendR mod)
CC(=O)N1CCC(=NNC(=O)c2cccs2)CC1	ALR H2O2 inh 76.9 (no result: ERp5 block)
COc1cc(/C=C2\C(=O)N(c3ccc(NC(C)=O)cc3)N=C2c2ccccc2)ccc1O	ALR H2O2 inh 94.7
CCOc1ccccc1NC(=O)Cn1c(=O)c2ccccc2n(CC)c1=O	none (no result: ERp5 block)
Nc1cccc(-c2cc3ccccc3oc2=O)c1	ALR H2O2 inh 99
O=C(CC(F)(F)F)N1C[C@@H]2[C@H](c3ccccc31)[C@H](CO)N2CC1CCOCC1	none (no result: ALR H2O2 inh, PDI turbidity, NRP1-CendR mod)
O=C(NCCCN1CCOCC1)[C@H]1[C@H](CO)[C@H]2Cn3c(cccc3=O)[C@@H]1N2C(=O)C1CCCC1	none (no result: ALR H2O2 inh, PglD DTNB, PDI turbidity, NRP1-CendR mod, ARNT TACC3 PPI)
C[C@@H]1CN([C@H](C)CO)C(=O)c2cc(/C=C/c3ccccc3)cnc2O[C@H]1CN(C)C(=O)c1cnccn1	none (no result: ALR H2O2 inh, PDI turbidity, NRP1-CendR mod)
Cc1ccc(Oc2ccc(S(=O)(=O)Nc3ccc(C(=O)O)cc3)cc2)cc1	ALR H2O2 inh 97.8
CCOC(=O)N1CCN(C(=O)c2cccc(-n3c(=S)[nH]c4cc(Cl)ccc4c3=O)c2)CC1	ALR H2O2 inh 79 (no result: ERp5 block)
Oc1ccc(N=Nc2ccc(Br)cc2)c(O)c1	ALR H2O2 inh 98.9
O=S(=O)(c1ccc(Br)cc1)c1nc(-c2ccco2)oc1NCCCn1ccnc1	ARNT TACC3 PPI 64 (no result: ALR H2O2 inh, PglD DTNB)
CC(C)(C)C1CCC(=NNc2nc3ccccc3[nH]2)CC1 (stereo unspecified)	ALR H2O2 inh 98.0 (no result: PglD DTNB)
COc1ccccc1-c1cnc2c(c1)C(=O)N([C@@H](C)CO)C[C@@H](C)[C@H](CN(C)Cc1ccc(C(=O)O)cc1)O2	none (no result: ALR H2O2 inh, PDI turbidity, NRP1-CendR mod, ARNT TACC3 PPI)
NS(=O)(=O)c1ccc(NC2=CC(=O)C(=O)c3ccccc32)cc1	NRP1-CendR mod 31
O=C(N[C@H]1CC[C@H](CC(=O)N2CCCCC2)O[C@@H]1CO)c1ccccn1	none (no result: ALR H2O2 inh, PglD DTNB, PDI turbidity, NRP1-CendR mod, ARNT TACC3 PPI)
C[C@@H]1CN([C@H](C)CO)C(=O)c2cc(NC(=O)c3ccncc3)ccc2O[C@@H](C)CCCCO[C@@H]1CN(C)C(=O)c1ccccc1	none (no result: ALR H2O2 inh, PDI turbidity, NRP1-CendR mod)
CC1(C)CN=c2s/c(=C\c3ccc(Cl)cc3)c(=O)n2C1	ALR H2O2 inh 97 (no result: ARNT TACC3 PPI)
O=C(O)CCC(=O)NCCn1c(-c2ccccc2)csc1=Nc1ccccc1	ALR H2O2 inh 92
COc1ccccc1NC(=O)N1CC(=O)N2[C@H](CO)[C@@H](c3ccc(C#Cc4ccc(F)cc4)cc3)[C@@H]2C1	none (no result: ALR H2O2 inh, PglD DTNB, PDI turbidity, NRP1-CendR mod, ARNT TACC3 PPI)
CC(=NNc1nc2ccccc2o1)c1ncccn1	ARNT TACC3 PPI 62.1 (no result: ALR H2O2 inh, PglD DTNB)
Cc1ccccc1CSc1nccn1-c1ccccc1	ALR H2O2 inh 98.6 (no result: ERp5 block)
CCNC(=O)Nc1ccc2c(c1)C(=O)N(C)[C@@H]1CC[C@H](CC(=O)NCCN3CCCC3)O[C@H]1CO2	none (no result: ALR H2O2 inh, PDI turbidity, NRP1-CendR mod, ERp5 block)
COc1cccc(NC(=O)CNCc2ccccc2)c1	none
CCN1c2ccccc2NC2N=C(OC)C(c3ccccc3)C21 (stereo unspecified)	ALR H2O2 inh 98.6 (no result: PglD DTNB, ERp5 block)
Cc1c(C(=O)O)c2cc(O)ccc2n1-c1ccccc1	ALR H2O2 inh 80.3 (no result: ERp5 block)
Cc1noc(C)c1NC(=O)Nc1cccc2c1O[C@H](CN(C)Cc1ccncc1)[C@@H](C)CN([C@H](C)CO)C2=O	none (no result: ALR H2O2 inh, PDI turbidity, NRP1-CendR mod, ARNT TACC3 PPI)
Cc1ccc2occ(/C=N/NC(=O)c3ccccc3Br)c(=O)c2c1	none
O=C(Cc1ccc([N+](=O)[O-])cc1)Nc1cccc(C(=O)N2CCCCC2)c1	NRP1-CendR mod 26
CO[C@H]1CN(C)C(=O)c2ccc(NC(=O)C3CCCC3)cc2OC[C@H](C)N(S(C)(=O)=O)C[C@H]1C	none (no result: ALR H2O2 inh, PDI turbidity, NRP1-CendR mod)
COc1cc(-c2nc3ccccn3c2/N=C/c2cccc(OC)c2O)ccc1O	ALR H2O2 inh inconclusive (no result: PglD DTNB, ARNT TACC3 PPI)
CN(CC(=O)Nc1ccccc1Cl)C(=O)COC(=O)c1ccc([N+](=O)[O-])s1	ARNT TACC3 PPI 46.3
COc1cccc(-c2cnc3c(c2)C(=O)N([C@@H](C)CO)C[C@H](C)[C@H](CN(C)C(=O)CN(C)C)O3)c1	none (no result: ALR H2O2 inh, PDI turbidity, NRP1-CendR mod, ARNT TACC3 PPI)
CCCCn1nnnc1SCC(=O)Nc1ccc(F)cc1	none (no result: ERp5 block)
Cn1c(=O)c2c(nc(N/N=C/c3cccs3)n2Cc2ccccc2)n(C)c1=O	ALR H2O2 inh 96 (no result: PglD DTNB)
CNC(=O)C[C@H]1CC[C@@H]2[C@H](COC[C@H](O)CN2Cc2ccc(Cl)c(Cl)c2)O1	none (no result: ALR H2O2 inh, PDI turbidity, NRP1-CendR mod)
O=C(c1ccccn1)N(Cc1cc2ccccc2[nH]c1=O)C1CCCCC1	none (no result: ARNT TACC3 PPI, ERp5 block)
